Here are results for eight molecules from PubChem BioAssay (NCI).

Holding throughout (experiment): NCI-60 one-dose screen, 48 h (100 = growth as untreated, 0 = no growth, -100 = all killed)
For one experiment, the system named is SK-MEL-2 melanoma. Conditions: 10 µM unless noted.
For a further experiment, the system named is EKVX NSCLC. Conditions: 10 µM unless noted.
The next experiment deals with SN12C renal. To be noted: 10 µM unless noted.
Another experiment concerns UO-31 renal. To be noted: 10 µM unless noted.
The test system of the next experiment is TK-10 renal. Conditions: 10 µM unless noted.
The next experiment deals with ACHN renal. To be noted: 10 µM unless noted.
A further experiment concerns CAKI-1 renal. Conditions: 10 µM unless noted.
Another experiment concerns CCRF-CEM leukemia. Conditions: 10 µM unless noted.
The next experiment deals with MOLT-4 leukemia. To be noted: 10 µM unless noted.
The next experiment has as its system SR leukemia. To be noted: 10 µM unless noted.
In another experiment the test system is RPMI-8226 leukemia. Conditions: 10 µM unless noted.
In the next experiment the test system is OVCAR-8 ovarian. Conditions: 10 µM unless noted.
The next experiment concerns OVCAR-5 ovarian. Conditions: 10 µM unless noted.
The next experiment has as its system OVCAR-4 ovarian. To be noted: 10 µM.
In a further experiment the test system is SK-OV-3 ovarian. Conditions: 10 µM unless noted.
A further experiment relates to IGROV1 ovarian. To be noted: 10 µM unless noted.
Another experiment has as its system OVCAR-3 ovarian. Conditions: 10 µM unless noted.
The next experiment has as its system HS 578T breast. To be noted: 10 µM unless noted.
In the next experiment the test system is NCI/ADR-RES ovarian. Conditions: 10 µM unless noted.
The test system of a further experiment is A498 renal. To be noted: 10 µM unless noted.

About 83,000 compounds went through this panel and 20% of them were active in at least one assay; those are over-represented in the sample as a whole.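 Plates (96-well) were seeded with cells, treated with compound at one concentration, and incubated for 48 hours before percent growth was determined.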 A number with no mark means an inactive call. Active and inactive are the calls of the source. How the source made its calls: active means growth percent below 10; inactive means the rest.

As for `O=C(NCCCCCCCNC(=O)OCc1ccc2c(Cl)cc(Cl)c(O)c2n1)OCc1ccc2c(Cl)cc(Cl)c(O)c2n1`, the growth is -70.6% (active) with SK-MEL-2 melanoma; -45.8% (active) in the experiment with EKVX NSCLC; -76.5% (active) in the experiment with SN12C renal; -100% (active) in the experiment with UO-31 renal; -80.7% (active) with TK-10 renal; -99.9% (active) in the experiment with ACHN renal. Also, the growth in the experiment with CAKI-1 renal was -93.4% (active); in the experiment on CCRF-CEM leukemia, 4.67% (active); in the experiment on MOLT-4 leukemia, -2.43% (active); in the experiment on SR leukemia, 6.26% (active); with RPMI-8226 leukemia, -15.5% (active); in the experiment with OVCAR-8 ovarian, -8.93% (active). Further, the growth with OVCAR-5 ovarian was -76.8% (active); in the experiment on OVCAR-4 ovarian, -71.9% (active); in the experiment on SK-OV-3 ovarian, 35%; with IGROV1 ovarian it was -86.2% (active); in the experiment on OVCAR-3 ovarian, -87.2% (active); in the experiment on HS 578T breast, -9.29% (active). In addition, in the experiment with NCI/ADR-RES ovarian, the growth was -29.5% (active).

`COc1ccc(/C=C(/C(=O)c2ccc(Cl)cc2)C(=O)C(F)(F)F)cc1`: the growth in the experiment on SK-MEL-2 melanoma is 86.4%; in the experiment on EKVX NSCLC it was 92.5%; with SN12C renal, 98%; in the experiment with UO-31 renal, 78.6%; in the experiment on TK-10 renal it was 75.3%; in the experiment on ACHN renal, 110%. In addition, the growth is 94.3% in the experiment with CAKI-1 renal; 89.7% in the experiment on CCRF-CEM leukemia; 85.8% in the experiment on MOLT-4 leukemia; 76.2% in the experiment on SR leukemia; 90.2% with RPMI-8226 leukemia; 102% with OVCAR-8 ovarian. In addition, the growth with OVCAR-5 ovarian was 103%; in the experiment with OVCAR-4 ovarian, 96.3%; in the experiment with SK-OV-3 ovarian it was 100%; in the experiment on IGROV1 ovarian, 96%; in the experiment with OVCAR-3 ovarian, 98.7%; with HS 578T breast, 96.2%. The growth in the experiment on NCI/ADR-RES ovarian is 95.8%.

Take `COc1cc2c(c(OC)c1)C1c3cc(OC)ccc3NC(=O)N1CC2` (centres undefined): the growth with SK-MEL-2 melanoma is 45.5%; in the experiment with EKVX NSCLC it was 91.9%; in the experiment with SN12C renal, 88.5%; with UO-31 renal it was 78.5%; in the experiment with TK-10 renal, 82.5%; in the experiment on ACHN renal it was 100%. Also, the growth with A498 renal was 74.7%; with CCRF-CEM leukemia, 88.2%; in the experiment with MOLT-4 leukemia it was 72.9%; in the experiment on SR leukemia it was 24%; with RPMI-8226 leukemia, 81.9%; in the experiment on OVCAR-8 ovarian, 95.1%. The growth with OVCAR-5 ovarian is 93.7%; in the experiment with OVCAR-4 ovarian, 96.2%; in the experiment with SK-OV-3 ovarian it was 93.1%; with IGROV1 ovarian, 80.2%; in the experiment with OVCAR-3 ovarian, 81.9%; in the experiment on HS 578T breast, 90.2%. For the same molecule, in the experiment on NCI/ADR-RES ovarian, the growth was 51.5%.

For `CCN(CC)c1ccc2cc(C(Nc3ccc(Cl)cc3)c3nnnn3C(C)(C)C)c(=O)oc2c1` (centres undefined), the growth in the experiment on SK-MEL-2 melanoma is 89.5%; with EKVX NSCLC, 81.4%; with SN12C renal, 89.6%; in the experiment on UO-31 renal it was 71.8%; in the experiment on TK-10 renal, 85.7%; in the experiment with ACHN renal it was 92.4%. In addition, the growth in the experiment with CAKI-1 renal was 73.1%; in the experiment with CCRF-CEM leukemia it was 93.5%; in the experiment on MOLT-4 leukemia, 63.5%; in the experiment on SR leukemia, 101%; in the experiment on RPMI-8226 leukemia, 88.4%; in the experiment on OVCAR-8 ovarian, 89.9%. For the same molecule, the growth was 90.2% with OVCAR-5 ovarian; 105% in the experiment on SK-OV-3 ovarian; 93.6% in the experiment with IGROV1 ovarian; 94.4% in the experiment with OVCAR-3 ovarian; 89.4% with HS 578T breast; 97.7% with NCI/ADR-RES ovarian.

In the case of `C=C(C)[C@@H]1CC[C@]2(C(N)=O)CC[C@]3(C)[C@H](CC[C@@H]4[C@@]5(C)CC[C@H](O)C(C)(C)[C@@H]5CC[C@]43C)[C@@H]12`, the growth is -31.2% [100 µM] (active) with SK-MEL-2 melanoma; -10.3% [100 µM] (active) with EKVX NSCLC; -45.8% [100 µM] (active) in the experiment on SN12C renal; -100% [100 µM] (active) with UO-31 renal; -69.8% [100 µM] (active) in the experiment on TK-10 renal; -80.3% [100 µM] (active) with ACHN renal. For the same molecule, the growth in the experiment on CAKI-1 renal is -64.3% [100 µM] (active); in the experiment with CCRF-CEM leukemia, 3.11% [100 µM] (active); in the experiment with MOLT-4 leukemia it was 1.86% [100 µM] (active); in the experiment on SR leukemia, 15.5% [100 µM]; with RPMI-8226 leukemia it was -19.8% [100 µM] (active); with OVCAR-8 ovarian, -64.8% [100 µM] (active). Further, the growth in the experiment on OVCAR-5 ovarian is -21.6% [100 µM] (active); in the experiment on SK-OV-3 ovarian, -45.7% [100 µM] (active); in the experiment on IGROV1 ovarian it was -58.1% [100 µM] (active); in the experiment on OVCAR-3 ovarian, -46.6% [100 µM] (active); with HS 578T breast it was -1.7% [100 µM] (active); with NCI/ADR-RES ovarian it was -8.91% [100 µM] (active).

Regarding `O=C(Nc1cc(F)cc2cccnc12)c1cnc(N2CCNCC2)cn1`, the growth with SK-MEL-2 melanoma is 104%; in the experiment on EKVX NSCLC, 82.7%; with SN12C renal, 75%; in the experiment on UO-31 renal, 29%; with TK-10 renal, 66.6%; with ACHN renal, 28.4%. In addition, the growth in the experiment on CAKI-1 renal is 52.4%; in the experiment on CCRF-CEM leukemia it was 26.3%; with MOLT-4 leukemia it was 24.5%; in the experiment with SR leukemia, 29.5%; with RPMI-8226 leukemia it was 93.1%; in the experiment with OVCAR-8 ovarian, 72.4%. The growth was 83.4% with OVCAR-5 ovarian; 11.2% in the experiment on OVCAR-4 ovarian; 100% with SK-OV-3 ovarian; 43.5% with IGROV1 ovarian; 6.04% (active) in the experiment with OVCAR-3 ovarian; 82.2% in the experiment with HS 578T breast. For the same molecule, the growth with NCI/ADR-RES ovarian is 87.6%.

For the molecule `CN(Cc1cccc(C(F)(F)F)c1)C(=O)[C@@H](CC(=O)N1CCC(N2CCCCC2)CC1)N1C(=O)[C@@H](N2C(=O)OC[C@@H]2c2ccccc2)[C@H]1/C=C/c1ccccc1`, the growth in the experiment on SK-MEL-2 melanoma was 100%; with EKVX NSCLC, 89.9%; in the experiment on SN12C renal it was 82.6%; with UO-31 renal, 83.4%; in the experiment with TK-10 renal, 93.6%; in the experiment with ACHN renal, 100%. Besides, the growth is 91.9% in the experiment on CAKI-1 renal; 90.6% in the experiment on CCRF-CEM leukemia; 58.3% with MOLT-4 leukemia; 54.3% in the experiment with SR leukemia; 66.9% in the experiment on RPMI-8226 leukemia; 93.2% in the experiment on OVCAR-8 ovarian. The growth is 104% in the experiment with OVCAR-5 ovarian; 74.2% in the experiment on OVCAR-4 ovarian; 86.2% with SK-OV-3 ovarian; 89.6% in the experiment on IGROV1 ovarian; 92.9% in the experiment on OVCAR-3 ovarian; 61% in the experiment on HS 578T breast. Further, the growth with NCI/ADR-RES ovarian was 99.2%.

Turning to `c1coc2occoc=2o1`, the growth in the experiment with SK-MEL-2 melanoma was 105%; in the experiment on EKVX NSCLC, 106%; in the experiment on SN12C renal, 89.2%; in the experiment on UO-31 renal, 92.5%; in the experiment on TK-10 renal, 103%; in the experiment on ACHN renal it was 102%. Also, the growth was 101% with CAKI-1 renal; 98.9% with CCRF-CEM leukemia; 114% with MOLT-4 leukemia; 114% in the experiment on SR leukemia; 100% with RPMI-8226 leukemia; 107% with OVCAR-8 ovarian. In addition, the growth with OVCAR-5 ovarian was 101%; in the experiment with SK-OV-3 ovarian it was 99.6%; in the experiment with IGROV1 ovarian it was 109%; in the experiment with OVCAR-3 ovarian it was 103%; in the experiment with HS 578T breast, 104%; in the experiment with NCI/ADR-RES ovarian, 107%.
